This passage reports Potency and activity, negative = inhibition results from PubChem BioAssay AID504332 (National Center for Advancing Translational Sciences (NCATS), 2011).

Molecules are shown by their SMILES. Where “and” joins values, the source holds several entries; their conditions need not be identical. Identical values can stand only once. Hit rate of the full screen: of about 350,000 compounds, about 31,000 (8.9%) were called active. A call without a number means that no potency is given here. Not shown: some 15% with an inconclusive outcome. Calls follow the shape of the dose curve; as a rule, active = well fitted inhibition curve with a large enough effect; inconclusive = small, poorly fitted or top-dose-only effect; inactive = no such curve, though single readings can be large or run the other way. Only a selection was taken, and actives are over-represented in it overall. Some structures have more than one record in an assay (separate samples or runs), and their calls can disagree.
Potency is read from the fitted curve at half-maximal effect.

Chain of Histone-lysine N-methyltransferase EHMT2 (Homo sapiens) (Q96KQ7 913-1193 limits assumed): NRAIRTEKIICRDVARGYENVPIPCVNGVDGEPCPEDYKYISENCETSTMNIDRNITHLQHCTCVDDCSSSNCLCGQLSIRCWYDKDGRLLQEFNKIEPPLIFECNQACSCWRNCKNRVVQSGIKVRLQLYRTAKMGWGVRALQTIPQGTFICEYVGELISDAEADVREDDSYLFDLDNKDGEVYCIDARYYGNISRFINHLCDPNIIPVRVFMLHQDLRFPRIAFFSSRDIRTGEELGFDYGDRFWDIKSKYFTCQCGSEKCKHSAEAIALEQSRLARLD

The target in the assay is Histone-lysine N-methyltransferase EHMT2 (Homo sapiens) (UniProt Q96KQ7). The assay is described as follows: qHTS Assay for Inhibitors of Histone Lysine Methyltransferase G9a. Also: nearly all actives have a fitted effect of over 75% in size. The note with it: G9a H3K9 monomethylation, AlphaScreen, 2 h; series mostly up to 59 µM. The essentials:
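Signal arises when biotinylated H3K9 peptide, once monomethylated, bridges streptavidin donor and antibody-captured acceptor beads. Enzyme at 20 nM was preincubated 15 min with test compounds; peptide 500 nM and SAM 20 uM then reacted for 2 h.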
Background: Quantitative high-throughput screening tests each substance at several concentrations.
On to `COc1ccccc1N1CCN(C(=O)c2ccc(NC3=NC4CS(=O)(=O)CC4S3)cc2)CC1` (stereo not given), for which the Potency entry was “inactive”.

With `COc1ccc2c(c1OC)C(=O)OC2c1c(O)nc(SC)n(-c2ccccc2)c1=O` (stereo not given), the activity, negative = inhibition was 4.51% [at 12.7 µM] (inactive).

Turning to `O=S(=O)(O)Oc1c[nH]c2ccccc12`, the Potency was 2.51 µM (active).

As to `Cc1cc(C)n2nc(C(=O)OC(C)C(=O)c3cc(C)c(C)cc3C)nc2n1` (stereo not given), the activity, negative = inhibition is 20.5% [at 0.501 µM] (inactive).

As to `COc1ccc(C(C)(C)C)cc1NC(=O)CCN1C(=O)C2CCCCC2C1=O` (stereo not given), the activity, negative = inhibition is -24.5% [at 12.7 µM] (inactive).

Take `CCc1ccccc1NC(=O)Cc1ccc(NC(=O)N2CCCCc3ccccc32)cc1`: the Potency result is “inactive”.

Turning to `CC(C)Oc1ccc(/C=C(\NC(=O)/C=C/c2ccco2)C(=O)NCCc2nc3ccccc3[nH]2)cc1`, the Potency is 39.8 µM (active).

As to `O=C(Cc1ccccc1)Nc1ccc(C(=O)Nc2ccccc2C(=O)O)cc1`, the activity, negative = inhibition is 21.8% [at 102 µM] (inactive).

Take `C/C(=N/OC(=O)c1ccc(Br)cc1)c1ccc(C)cc1`: the activity, negative = inhibition was 20.4% [at 102 µM] (inactive).

Take `CCOC(=O)N1CCN(C(=O)Cn2cnc3ccccc3c2=O)CC1`: the activity, negative = inhibition is 1.87% [at 12.7 µM] (inactive).

With `CC(C)c1ccccc1OCC(O)CN(CC(O)COc1cccc2ccccc12)C(C)C` (stereo not given), the Potency result was “inactive”.

For the compound `Cc1ccc(-c2cc(C(=O)N3CCc4ccccc4C3)no2)cc1`, the Potency result is “inactive”.

As for `CCc1nnc(NC(=O)c2cc(S(=O)(=O)N3CCCCC3)ccc2C)s1`, the Potency entry was “inactive”.

For the compound `CCN(CC)CC(=O)c1c[nH]c2ccc(OC)cc12`, the Potency entry was “inactive”.

Take `COc1ccc(-c2nc(S(=O)(=O)c3ccccc3)c(N3CCCCC3)o2)cc1`: the Potency result is “inactive”.

Consider `COc1ccc(CCNC(=O)c2ccc3c(c2)sc2nc(-c4ccc(C)cc4)cn23)cc1OC`, for which the Potency entry is “inactive”.

Take `CCC1C(=O)c2ccccc2N(C)C1=O` (stereo not given): the Potency entry is “inactive”.

On to `COc1ccccc1C(=O)CSc1cccc[n+]1[O-]`, for which the activity, negative = inhibition is -25.8% [at 102 µM] (inactive).

`O=C(Nc1c(-c2ccc(F)cc2)nc2ccccn12)c1cccc(F)c1`: the Potency entry is “inactive”.

Turning to `Cc1ccc(-c2nc(-c3ccncc3)no2)c(C)c1`, the Potency entry was “inactive”.

On to `COc1ccc(-c2nc(CN3CCC(C(=O)NCc4ccccc4)CC3)c(C)o2)cc1OC`, for which the Potency result is “inactive”.

As for `CCOC(=O)c1c(NC(=S)NC(=O)/C=C/c2cccs2)sc(C)c1C`, the Potency result was “inactive”.

For `Cc1cc(C)c(C(=O)CSc2nc(C)cc(=O)[nH]2)c(C)c1`, the Potency was 31.6 µM (active).

`CCOc1ccc(/C=C(\C#N)c2nc3ccccc3c(=O)[nH]2)cc1OC`: the Potency entry is “inactive”.

As to `COc1ccc(C)cc1N(C)C(=O)c1c(C)oc2ncnc(N3CCOCC3)c12`, the Potency entry was “inactive”.

Regarding `Cc1ccc(S(=O)(=O)N(C)C)cc1NC(=O)COC(=O)/C=C/c1cccs1`, the Potency was 28.2 µM (active).

Turning to `N#Cc1ccc(C2N=C(c3ccccc3)NO2)cc1` (stereo not given), the Potency entry was “inactive”.

Consider `C/C=C/c1ccc(OCC(O)CN2CCCCCCC2)c(OC)c1` (stereo not given), for which the Potency is 20 µM (active).

Regarding `O=C(NCc1ccco1)c1nn2cccnc2c1Cl`, the Potency result is “inactive”.

With `Cc1ccc(NC(=O)c2csc3c2CCCC3)cc1`, the activity, negative = inhibition is 1.14% [at 102 µM] (inactive).

On to `CCC(C)(C)c1ccc(OCC(=O)N(C)C)c(C(C)(C)CC)c1`, for which the Potency result was “inactive”.

As for `Cc1cc(NC(=O)CSc2ncc(C(=O)Nc3ccc(Cl)cc3)c(=O)n2C)no1`, the Potency result is “inactive”.

Consider `O=C(CNC(=O)c1ccccc1F)c1ccc(Br)cc1`, for which the Potency result is “inactive”.

For `CCn1c(SCC(=O)NC2CC2)nnc1-c1ccncc1`, the Potency result is “inactive”.

In the case of `COc1ccccc1-c1cnn2c(N3CCOCC3)cc(C)nc12`, the activity, negative = inhibition is 26.6% [at 102 µM] (inactive).

On to `COc1cccc(N(C(=O)c2snc(C(N)=O)c2N)C(C(=O)NCC2CCCO2)c2c[nH]c3ccccc23)c1` (stereo not given), for which the Potency entry was “inactive”.

Turning to `COc1cc2nc(SCc3ccc(F)cc3)n3nc(CCn4c(C)nc5ccccc54)nc3c2cc1OC`, the Potency entry is “inactive”.

Take `COc1cc(C)c(C)cc1S(=O)(=O)N1CCCc2ccccc21`: the Potency result was “inactive”.

For `COc1cccc(CNC(=O)c2ccc3c(c2)N(Cc2ccc(C(F)(F)F)cc2)C(=O)c2ccccc2S3)c1OC`, the Potency result is “inactive”.

As to `COc1cccc(C(=O)Nc2ccc(N3CCCC3)cc2)c1`, the Potency is 4.47 µM (active).

`Cc1ccc(C(c2nnnn2C(C)(C)C)N2CCc3ccccc3C2)cc1` (stereo not given): the Potency entry was “inactive”.

For `CC(C)CCN1CCN=C1N(C)C`, the activity, negative = inhibition was 11% [at 2.33 µM] (inactive).

Regarding `CCOc1ccc(NC(=O)c2cc(C)nc3ccccc23)cc1`, the Potency result is “inactive”.

Turning to `CC(C)N(Cc1nnc(-c2ccc(Cl)cc2)o1)C(=O)C1=COCCO1`, the Potency result was “inactive”.

As to `Cc1cc(NCc2ccco2)n2c(nc3ccccc32)c1C#N`, the Potency entry was “inactive”.

Turning to `CCCCn1cc(S(=O)(=O)c2ccc(OCC)cc2)c(=O)c2cc(OC)c(OC)cc21`, the Potency result is “inactive”.

In the case of `CNC(=O)C(=O)N/N=C/c1ccccn1`, the activity, negative = inhibition is -131% [at 12.7 µM] (inactive).

As for `COc1cc(NC(=S)NCc2ccco2)c(OC)cc1Cl`, the Potency was 50.1 µM (active).

For the compound `COC(=O)C1=C(C)NC(=O)/C1=C/c1ccc(CNS(=O)(=O)c2ccc(C)cc2)o1`, the Potency is 50.1 µM (active).

As to `CC(C)CC(=O)NC(=S)Nc1cc(C(=O)O)ccc1Cl`, the Potency entry was “inactive”.

Take `O=C(NCC1CCCO1)c1ccc(S(=O)(=O)Nc2ccc(F)cc2)cc1` (stereo not given): the Potency entry is “inactive”.

On to `CCc1ccc(NC(=O)COC(=O)c2cccs2)cc1`, for which the activity, negative = inhibition was -8.8% [at 102 µM] (inactive).

For the compound `CC1CCCC(NC(=O)COC(=O)[C@@H]2CC(O)CN2S(=O)(=O)c2ccc3c(c2)OCCO3)C1C` (stereo not given in full), the Potency result is “inactive”.

Regarding `CCn1cc(C(=O)OCC(=O)Nc2cccc(C)c2)c(=O)c2ccc(C)nc21`, the activity, negative = inhibition was -4.25% [at 102 µM] (inactive).

With `Cc1ccccc1Nc1scc(-c2ccc(Br)cc2)[n+]1-c1ccccc1C`, the Potency was 20 µM (active).

As to `O=C1c2cccc3cccc(c23)N1CN1CCN(c2ccccn2)CC1`, the Potency entry is “inactive”.

As to `O=C1C(Cc2ccc(O)cc2)NC(=S)N1Cc1ccccc1` (stereo not given), the Potency entry is “inactive”.

With `O=C(N/N=C/c1ccc2c(c1)OCO2)c1ccc(Cn2cc([N+](=O)[O-])cn2)o1`, the Potency entry is “inactive”.

Take `CSc1ccccc1NC(=O)c1cnc2sc(C)cn2c1=O`: the Potency entry was “inactive”.

As to `O=C(NCc1ccccc1Cl)c1cccn1-c1nnc(N2CCCCC2)s1`, the Potency entry was “inactive”.

Turning to `Cc1ccc(NC(=O)C2CC(c3ccc(F)cc3)=NO2)cc1` (stereo not given), the Potency result is “inactive”.

Regarding `Cc1cc(NC(=O)COc2ccccc2C#N)no1`, the Potency result was “inactive”.

For `CCc1cccc(NC(=O)CSc2nccn2C)c1`, the Potency result was “inactive”.

Turning to `CCCCNC(=O)C1CCCN(c2nnc(C)c3c(C)n(-c4ccc(Cl)cc4)nc23)C1` (stereo not given), the Potency result is “inactive”.

`Cc1cc(Br)ccc1NC(=O)Cn1cnc2sc(C)c(S(=O)(=O)N3CCN(C)CC3)c2c1=O`: the Potency entry was “inactive”.

As to `CCn1c(SC)nc(O)c(C(c2ccc(OC)c(O)c2)c2c(O)nc(SC)n(CC)c2=O)c1=O`, the Potency is 10 µM (active).

With `CC(=O)Nc1cccc(NC(=O)CSc2nccn2Cc2ccc3c(c2)OCO3)c1`, the Potency entry is “inactive”.

Consider `CCc1ccc(NC(=O)N2CCN(c3ccccc3)CC2)cc1`, for which the Potency entry was “inactive”.

In the case of `COc1cc(NC(=O)NCC2CCN(Cc3ccc(C)cc3)CC2)cc(OC)c1OC`, the Potency entry was “inactive”.

With `Cc1nc(-c2ccc(F)cc2)c(CC(=O)N(C)CC(=O)Nc2c(C)cccc2C)s1`, the activity, negative = inhibition is -12% [at 102 µM] (inactive).

As for `O=c1[nH]c(=S)[nH]c2[nH]c(=S)[nH]c12`, the Potency is 1.58 µM (active) and 1.26 µM (active).

For `Cc1cc(OCCN2CCCC2)ccc1C(C)C`, the Potency is 8.91 µM (active).

Consider `COc1ccc(Br)cc1/C=N/Nc1ccc(Cl)c(C(=O)O)c1`, for which the Potency was 14.1 µM (active).

As to `NC(=O)C1CCN(C(=O)c2ccc(F)c(S(=O)(=O)N3CCOCC3)c2)CC1`, the activity, negative = inhibition was 2.82% [at 2.33 µM] (inactive).

`Cc1c(C(=O)Nc2cccc(Cl)c2)oc2ccc(S(=O)(=O)N3CCOCC3)cc12`: the Potency entry was “inactive”.

On to `O=C(NCCCO)C(=O)Nc1c2c(nn1-c1ccc(F)cc1)CSC2`, for which the Potency was 11.2 µM (active).

With `Cc1ccc2nc(/C(C#N)=C/c3ccccc3F)[nH]c2c1`, the Potency result was “inactive”.

As to `C=CCNC(=S)NNC(=O)COc1c(Cl)cc(Cl)cc1Cl`, the Potency was 8.91 µM (active).

Turning to `Cc1cc(C)cc(NC(=O)C(OC(=O)c2ccc(O)cc2)c2ccccc2)c1` (stereo not given), the activity, negative = inhibition is -7.57% [at 12.7 µM] (inactive).

Consider `COc1cccc2sc(Nc3nc(C)c(C(C)=O)s3)nc12`, for which the Potency result was “inactive”.

In the case of `Cc1nnc(NC(=O)/C=C/c2ccco2)s1`, the Potency was 31.6 µM (active).

As to `O=C1c2cccc3cccc(c23)C(=O)N1CCCCCc1n[nH]c(=S)o1`, the Potency is 2.51 µM (active).

Regarding `CN(Cc1ccccc1)C(=O)COc1ccccc1`, the Potency entry is “inactive”.

Take `CCc1nc2cccnc2n1-c1ccc(C(=O)O)cc1`: the Potency is 35.5 µM (active).

As to `CC(C)C(=O)Nc1nc2c(s1)CC(C(C)(C)C)CC2` (stereo not given), the Potency entry is “inactive”.

With `O=C(O)CCC(=O)N(Cc1cccs1)Cc1cccs1`, the Potency was 50.1 µM (active).

For `CCCn1c2ccccc2c2cnn(CC(=O)N(C)c3ccccc3CC)c(=O)c21`, the Potency result was “inactive”.

As for `CCCN(C(=O)Cn1ncc2c([nH]c3ccc(C)cc32)c1=O)c1ccccc1C`, the Potency result is “inactive”.

Take `CCn1cc(C(=O)NCCc2ccccc2)c(=O)c2cc(S(=O)(=O)N3CCCCCC3)ccc21`: the Potency result was “inactive”.

For the compound `COc1cc(OC)c(NC(=O)Cc2ccc(-n3c(C)nc4cccnc43)cc2)cc1Cl`, the Potency result is “inactive”.

`CCCCCN(C(=O)CCC(=O)OCC(=O)NC1CCC(C)CC1)c1c(N)n(CCCC)c(=O)[nH]c1=O` (stereo not given): the activity, negative = inhibition was 6.8% [at 0.501 µM] (inactive).

In the case of `CCCCn1c(SCC(=O)NCCc2ccc(OC)c(OC)c2)nc2c1c(=O)n(C)c(=O)n2C`, the Potency result is “inactive”.

Regarding `Cc1cc(NC(=O)c2ccccc2C)no1`, the Potency entry is “inactive”.

For `Oc1ccc(CN2CCN(c3ncccn3)CC2)cc1`, the Potency is 79.4 µM (active).

Consider `C[N+](C)(CCCCCC[N+](C)(C)CCCN1C(=O)c2cccc3cccc(c23)C1=O)CCCN1C(=O)c2cccc3cccc(c23)C1=O`, for which the Potency entry was “inactive and 22.4 µM (active)”.
